# According to ChEMBL document CHEMBL2218924, “A broad activity screen in support of a chemogenomic map for kinase signalling research and drug discovery” (Biochem J, 2013):
# Columns and labels:
# [1] = target: Tyrosine-protein kinase SYK (Homo sapiens) (UniProt P43405); settings: at 10 µM
# [2] = target: T1, Mitogen-activated protein kinase kinase kinase 7 (Homo sapiens) (UniProt O43318); settings: at 1 µM
# T1 sequence (whole entry): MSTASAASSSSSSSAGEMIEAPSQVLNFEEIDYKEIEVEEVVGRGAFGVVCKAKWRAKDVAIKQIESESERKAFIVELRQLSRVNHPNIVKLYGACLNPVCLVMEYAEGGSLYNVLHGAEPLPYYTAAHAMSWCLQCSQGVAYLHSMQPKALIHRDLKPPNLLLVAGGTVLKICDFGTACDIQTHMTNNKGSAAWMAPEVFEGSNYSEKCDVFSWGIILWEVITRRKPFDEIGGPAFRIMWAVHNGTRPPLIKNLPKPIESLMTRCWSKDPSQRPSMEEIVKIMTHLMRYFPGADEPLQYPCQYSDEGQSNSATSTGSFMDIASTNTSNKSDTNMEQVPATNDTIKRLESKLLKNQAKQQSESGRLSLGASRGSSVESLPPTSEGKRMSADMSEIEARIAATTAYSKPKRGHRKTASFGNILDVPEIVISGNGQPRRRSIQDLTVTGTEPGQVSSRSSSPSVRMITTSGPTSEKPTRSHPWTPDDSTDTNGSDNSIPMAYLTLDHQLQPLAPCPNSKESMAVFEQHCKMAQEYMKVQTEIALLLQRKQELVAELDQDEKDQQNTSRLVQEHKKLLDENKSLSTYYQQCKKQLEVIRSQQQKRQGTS
# [3] = target: T1, Mitogen-activated protein kinase kinase kinase 7 (Homo sapiens); settings: at 10 µM
# [4] = target: T2, Serine/threonine-protein kinase TAO1 (Homo sapiens) (UniProt Q7L7X3); settings: at 1 µM
# T2 sequence (whole entry): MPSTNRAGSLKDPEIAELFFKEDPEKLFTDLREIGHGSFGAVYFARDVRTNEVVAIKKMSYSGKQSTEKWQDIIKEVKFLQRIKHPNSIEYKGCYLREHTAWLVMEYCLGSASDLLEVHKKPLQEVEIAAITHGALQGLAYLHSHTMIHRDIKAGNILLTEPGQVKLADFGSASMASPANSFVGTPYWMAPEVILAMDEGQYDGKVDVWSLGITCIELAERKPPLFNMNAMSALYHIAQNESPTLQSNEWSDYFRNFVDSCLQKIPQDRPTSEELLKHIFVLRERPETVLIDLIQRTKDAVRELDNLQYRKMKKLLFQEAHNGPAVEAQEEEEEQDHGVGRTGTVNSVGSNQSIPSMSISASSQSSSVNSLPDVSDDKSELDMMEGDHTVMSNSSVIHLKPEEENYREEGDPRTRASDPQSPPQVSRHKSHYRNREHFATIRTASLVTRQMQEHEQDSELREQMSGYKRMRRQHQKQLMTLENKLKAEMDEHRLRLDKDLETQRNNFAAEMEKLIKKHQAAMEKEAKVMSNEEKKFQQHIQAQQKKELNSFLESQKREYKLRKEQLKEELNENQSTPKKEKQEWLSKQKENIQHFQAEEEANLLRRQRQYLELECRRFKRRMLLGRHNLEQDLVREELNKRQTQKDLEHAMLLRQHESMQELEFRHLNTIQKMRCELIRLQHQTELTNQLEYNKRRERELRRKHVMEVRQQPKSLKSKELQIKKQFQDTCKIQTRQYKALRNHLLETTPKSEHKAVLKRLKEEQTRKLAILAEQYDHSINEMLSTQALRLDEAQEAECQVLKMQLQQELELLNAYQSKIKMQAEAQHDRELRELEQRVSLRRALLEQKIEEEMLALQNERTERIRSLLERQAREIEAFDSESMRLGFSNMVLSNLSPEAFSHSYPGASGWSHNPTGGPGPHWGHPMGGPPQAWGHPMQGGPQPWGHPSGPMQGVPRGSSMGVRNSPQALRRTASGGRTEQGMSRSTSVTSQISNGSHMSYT
# [5] = target: T2, Serine/threonine-protein kinase TAO1 (Homo sapiens); settings: at 10 µM
# [6] = target: T3, Serine/threonine-protein kinase TAO2 (Homo sapiens) (UniProt Q9UL54); settings: at 1 µM
# T3 sequence (whole entry): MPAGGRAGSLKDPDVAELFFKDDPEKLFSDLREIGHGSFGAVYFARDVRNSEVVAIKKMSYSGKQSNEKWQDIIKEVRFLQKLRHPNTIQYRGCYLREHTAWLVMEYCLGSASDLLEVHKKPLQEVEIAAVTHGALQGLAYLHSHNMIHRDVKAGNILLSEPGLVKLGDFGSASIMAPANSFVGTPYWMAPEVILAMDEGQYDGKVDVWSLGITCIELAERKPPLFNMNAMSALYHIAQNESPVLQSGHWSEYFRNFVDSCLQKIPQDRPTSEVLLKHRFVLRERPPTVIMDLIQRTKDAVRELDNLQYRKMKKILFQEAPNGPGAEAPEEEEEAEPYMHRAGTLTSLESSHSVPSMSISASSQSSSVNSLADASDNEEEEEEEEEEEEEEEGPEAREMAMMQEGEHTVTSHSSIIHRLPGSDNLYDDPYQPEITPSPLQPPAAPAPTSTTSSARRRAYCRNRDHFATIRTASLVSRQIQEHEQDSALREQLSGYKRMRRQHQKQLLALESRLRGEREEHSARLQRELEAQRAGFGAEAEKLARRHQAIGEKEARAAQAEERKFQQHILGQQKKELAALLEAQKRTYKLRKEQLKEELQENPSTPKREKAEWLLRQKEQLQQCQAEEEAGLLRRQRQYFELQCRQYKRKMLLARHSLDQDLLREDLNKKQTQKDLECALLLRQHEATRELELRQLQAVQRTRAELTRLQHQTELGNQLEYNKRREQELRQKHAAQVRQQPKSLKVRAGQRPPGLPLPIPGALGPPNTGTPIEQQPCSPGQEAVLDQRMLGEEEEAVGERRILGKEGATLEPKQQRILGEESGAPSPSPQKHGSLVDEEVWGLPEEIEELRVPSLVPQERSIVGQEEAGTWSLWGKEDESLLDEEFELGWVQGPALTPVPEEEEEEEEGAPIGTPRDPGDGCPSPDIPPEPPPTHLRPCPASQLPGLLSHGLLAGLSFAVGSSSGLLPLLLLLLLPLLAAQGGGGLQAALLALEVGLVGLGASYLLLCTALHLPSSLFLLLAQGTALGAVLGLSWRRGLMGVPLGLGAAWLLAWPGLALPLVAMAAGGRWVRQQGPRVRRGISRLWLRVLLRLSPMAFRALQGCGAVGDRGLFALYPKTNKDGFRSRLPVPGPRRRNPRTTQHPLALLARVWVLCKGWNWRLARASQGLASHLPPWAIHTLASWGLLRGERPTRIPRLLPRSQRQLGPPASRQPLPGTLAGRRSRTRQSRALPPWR
# [7] = target: T3, Serine/threonine-protein kinase TAO2 (Homo sapiens); settings: at 10 µM
# [8] = target: T4, Serine/threonine-protein kinase TAO3 (Homo sapiens) (UniProt Q9H2K8); settings: at 1 µM
# T4 sequence (whole entry): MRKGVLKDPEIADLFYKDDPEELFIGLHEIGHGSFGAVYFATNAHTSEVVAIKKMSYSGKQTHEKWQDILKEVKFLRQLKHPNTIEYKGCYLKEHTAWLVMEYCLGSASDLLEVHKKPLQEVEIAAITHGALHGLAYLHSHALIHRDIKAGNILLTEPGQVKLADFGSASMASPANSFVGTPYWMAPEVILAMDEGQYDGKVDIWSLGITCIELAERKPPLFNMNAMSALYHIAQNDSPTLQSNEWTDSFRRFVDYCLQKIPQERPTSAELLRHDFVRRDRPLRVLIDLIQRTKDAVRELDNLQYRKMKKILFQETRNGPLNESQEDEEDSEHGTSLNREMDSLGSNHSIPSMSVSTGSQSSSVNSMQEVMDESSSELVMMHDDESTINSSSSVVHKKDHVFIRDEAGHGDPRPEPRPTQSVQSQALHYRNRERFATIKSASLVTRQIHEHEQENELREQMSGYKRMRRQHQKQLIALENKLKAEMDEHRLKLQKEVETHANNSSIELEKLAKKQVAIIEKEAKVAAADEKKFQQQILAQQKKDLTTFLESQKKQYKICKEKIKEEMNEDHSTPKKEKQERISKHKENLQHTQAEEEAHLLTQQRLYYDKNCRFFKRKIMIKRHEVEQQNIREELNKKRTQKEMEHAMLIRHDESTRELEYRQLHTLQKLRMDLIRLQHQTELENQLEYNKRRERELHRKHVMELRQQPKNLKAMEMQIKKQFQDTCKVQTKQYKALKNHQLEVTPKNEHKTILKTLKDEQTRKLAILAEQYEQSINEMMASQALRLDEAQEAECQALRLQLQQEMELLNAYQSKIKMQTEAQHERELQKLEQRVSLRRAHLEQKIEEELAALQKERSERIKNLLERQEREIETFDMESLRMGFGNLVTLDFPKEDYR
# [9] = target: T4, Serine/threonine-protein kinase TAO3 (Homo sapiens); settings: at 10 µM
# [10] = target: T5, Serine/threonine-protein kinase TBK1 (Homo sapiens) (UniProt Q9UHD2); settings: at 1 µM
# T5 sequence (whole entry): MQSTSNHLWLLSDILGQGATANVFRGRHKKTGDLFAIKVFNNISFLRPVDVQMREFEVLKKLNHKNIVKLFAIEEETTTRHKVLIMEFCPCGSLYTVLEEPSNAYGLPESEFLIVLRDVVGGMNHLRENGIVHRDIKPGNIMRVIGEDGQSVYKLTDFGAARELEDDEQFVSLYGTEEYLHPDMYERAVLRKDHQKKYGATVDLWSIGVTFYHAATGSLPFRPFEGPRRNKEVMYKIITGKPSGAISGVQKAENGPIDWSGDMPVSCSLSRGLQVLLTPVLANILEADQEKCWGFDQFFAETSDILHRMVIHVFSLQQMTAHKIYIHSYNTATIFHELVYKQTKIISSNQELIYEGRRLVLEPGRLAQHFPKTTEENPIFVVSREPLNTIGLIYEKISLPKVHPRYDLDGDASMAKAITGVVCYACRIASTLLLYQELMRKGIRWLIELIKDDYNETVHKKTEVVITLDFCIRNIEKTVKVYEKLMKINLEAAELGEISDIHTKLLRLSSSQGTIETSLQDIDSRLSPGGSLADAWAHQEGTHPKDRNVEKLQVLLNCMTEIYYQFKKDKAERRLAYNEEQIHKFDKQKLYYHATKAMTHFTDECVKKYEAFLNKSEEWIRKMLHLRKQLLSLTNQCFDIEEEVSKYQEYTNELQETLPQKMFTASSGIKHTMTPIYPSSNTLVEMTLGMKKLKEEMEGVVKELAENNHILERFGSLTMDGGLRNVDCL
smiles,measurement,setting,value
Oc1ccc(-c2nc(-c3ccc(F)cc3)c(-c3ccncc3)[nH]2)cc1,residual activity,[1],100%
same,residual activity,[2],104%
same,residual activity,[3],101%
same,residual activity,[4],102%
same,residual activity,[5],69%
same,residual activity,[6],106%
same,residual activity,[7],68%
same,residual activity,[8],111%
same,residual activity,[9],84%
same,residual activity,[10],110%
